Experiment [1] is described as follows: resazurin metabolic signal in HepG2 cells – cell-based, resazurin fluorescence, 24 h, PK04 Diversity Set, profiling panel (AID 1172). Note: test concentration not given here. The note with it: HepG2 viability, higher = more signal. (The colour change of resazurin is a common sign of viable cells or microbes.)
The nature of experiment [2]: budding yeast growth changes without added modifier – OD600, strain BY4716, 24 h, basal condition, primary screen (AID 1173). To be noted: S. cerevisiae BY4716 growth, OD600, 24 h; higher = more signal, called active from +8 up or from −8 down.
The nature of experiment [3]: viability profiling in MM1S myeloma cells – cell-based, resazurin fluorescence, basal, 24 h, PK04 Diversity Set, profiling panel (AID 1174).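 Note: MM1S multiple myeloma cell line; test concentration not given here.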 The note with it: higher = more signal, called active from +8 up or from −8 down.
In experiment [4] the target is Dihydroorotate dehydrogenase (quinone), mitochondrial (Plasmodium falciparum (isolate 3D7)) (UniProt Q08210). Briefly: inhibition of P. falciparum DHODH – biochemical, C-terminal His tag, absorbance 600 nm, primary screen (AID 1175).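 Note: recombinant parasite enzyme with a five histidine tag at its C terminus; test concentration not given here.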 The note with it: PfDHODH enzyme, DCIP absorbance 600 nm; higher = more signal, called active from +8 up or from −8 down.
A short description of experiment [5]: inhibition of PAO1 biofilm formation – strain PAO1, LB-PBS medium, absorbance 600 nm, primary screen (AID 1176). Note: test concentration not given here. To be noted: P. aeruginosa PAO1 growth/biofilm, A600, 12 h; higher = more signal.
Experiment [6] is described as follows: growth modulation of vineyard yeast isolate – strain RM11-1a, OD600, basal, 24 h, primary screen (AID 1177).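 Note: cultures grown under basal conditions with no added stressor; test concentration not given here.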 The note with it: S. cerevisiae RM11-1a growth, OD600, 24 h; higher = more signal, called active from +8 up or from −8 down.
A short description of experiment [7]: growth of efflux-deficient E. coli DRC39 – strain DRC39, OD650, 24 h, E. coli filamentation inducers, primary screen (AID 1178).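 Note: growth measured as culture turbidity by optical density at 650 nm; test concentration not given here.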 The note with it: E. coli DRC39 acrAB, higher = more signal, called active from +8 up or from −8 down.
Experiment [8] is described as follows: growth of efflux-deficient E. coli DRC39 – strain DRC39, OD650, 48 h, E. coli filamentation inducers, primary screen (AID 1179).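 Note: screen aims at cell division blockers that make cells filament.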 To be noted: E. coli DRC39 delta-acrAB growth, higher = more signal, called active from +8 up or from −8 down.
Experiment [9] is described as follows: viability profiling in RPMI8226 myeloma cells – cell-based, resazurin fluorescence, basal, 24 h, PK04 Diversity Set, profiling panel (AID 1180).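 Note: RPMI8826 multiple myeloma cell line at 5000 cells per well; test concentration not given here.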 The note with it: higher = more signal.
Experiment [10] concerns the target E3 ubiquitin-protein ligase XIAP (Homo sapiens) (UniProt P98170). Briefly: small molecules binding XIAP protein – biophysical, small-molecule microarray, fluorescence 635 nm, primary screen (AID 1181).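 Note: score merges 667 nm emission and signal to noise over triplicate slides.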 To be noted: higher = more signal.

The structures appear in SMILES notation. The source made the active and inactive calls. Unless noted, the rule behind the calls is not given here.

E3 ubiquitin-protein ligase XIAP (Homo sapiens), sequence (P98170 whole entry, looked up): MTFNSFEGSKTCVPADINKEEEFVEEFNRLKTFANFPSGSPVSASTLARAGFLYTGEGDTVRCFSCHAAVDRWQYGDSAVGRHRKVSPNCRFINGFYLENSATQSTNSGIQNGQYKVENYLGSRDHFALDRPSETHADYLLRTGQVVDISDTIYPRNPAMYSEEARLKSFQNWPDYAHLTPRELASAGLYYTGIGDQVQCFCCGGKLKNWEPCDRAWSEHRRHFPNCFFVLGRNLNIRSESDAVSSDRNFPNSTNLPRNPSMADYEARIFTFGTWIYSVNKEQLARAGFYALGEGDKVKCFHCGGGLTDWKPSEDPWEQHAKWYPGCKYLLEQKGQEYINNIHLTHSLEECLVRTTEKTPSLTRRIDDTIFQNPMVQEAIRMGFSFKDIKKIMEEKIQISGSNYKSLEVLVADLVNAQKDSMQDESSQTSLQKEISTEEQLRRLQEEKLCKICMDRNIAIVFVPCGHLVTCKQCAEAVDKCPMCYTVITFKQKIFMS
Dihydroorotate dehydrogenase (quinone), mitochondrial (Plasmodium falciparum (isolate 3D7)), sequence (Q08210 whole entry, looked up): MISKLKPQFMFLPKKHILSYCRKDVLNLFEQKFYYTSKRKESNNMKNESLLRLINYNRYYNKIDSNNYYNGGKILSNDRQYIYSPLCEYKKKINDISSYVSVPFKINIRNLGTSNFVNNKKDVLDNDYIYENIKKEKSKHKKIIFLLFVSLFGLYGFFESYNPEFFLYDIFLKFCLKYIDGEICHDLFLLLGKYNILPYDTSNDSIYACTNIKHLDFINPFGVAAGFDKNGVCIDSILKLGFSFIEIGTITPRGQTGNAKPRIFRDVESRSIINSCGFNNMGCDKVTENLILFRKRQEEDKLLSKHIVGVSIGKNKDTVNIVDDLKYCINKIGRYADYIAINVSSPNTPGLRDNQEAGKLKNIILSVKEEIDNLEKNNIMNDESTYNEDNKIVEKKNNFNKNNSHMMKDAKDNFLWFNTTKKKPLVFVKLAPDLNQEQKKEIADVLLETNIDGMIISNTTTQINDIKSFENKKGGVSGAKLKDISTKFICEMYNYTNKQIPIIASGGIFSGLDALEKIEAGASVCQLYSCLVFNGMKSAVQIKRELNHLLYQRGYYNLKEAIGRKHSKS

Turning to `COCCCNC(=O)[C@@H]1c2ccccc2C(=O)N(Cc2cc(C(F)(F)F)cc(C(F)(F)F)c2)[C@H]1c1ccc(CO)cc1`, the z-score is -0.249 in experiment [1]; -0.65 (inactive) in experiment [2]; -0.0193 (inactive) in [3]; 0.196 (inactive) in experiment [5]; -0.432 (inactive) in experiment [6]; 0.153 (inactive) in experiment [7]. In addition, the z-score was 0.304 (inactive) in experiment [8] and 0.431 in experiment [9]. In addition, the composite z-score is 0.721 (inactive) in [4] and 0.0871 in [10].

`O=C1O[C@@H](c2ccccc2)[C@@H](c2ccccc2)N2[C@@H](c3ccc(OCCO)cc3)[C@]3(C(=O)Nc4ccc(C#CCCO)cc43)[C@@H](C(=O)Nc3nc4ccccc4s3)[C@H]12`: the z-score in [1] is 1.44; in [2], 0.799 (inactive); in experiment [3] it was 1 (inactive); in [5], 0.89 (inactive); in experiment [6], 0.25 (inactive); in experiment [7], 0.042 (inactive). Further, the z-score is -0.366 (inactive) in experiment [8] and 1.51 in [9]. The composite z-score in experiment [4] is -0.812 (inactive); in experiment [10], 0.0225.

With `NCCCC[C@@H]1NC(=O)[C@H]2C[C@@H](C(=O)NCc3ccc(F)cc3)[C@@H](c3ccc(O)cc3)N2C1=O`, the z-score was 0.175 in experiment [1]; 1.15 (inactive) in [2]; 0.247 (inactive) in experiment [3]; 0.174 (inactive) in [5]; 1.02 (inactive) in experiment [6]; 0.207 (inactive) in [7]. Moreover, the z-score in experiment [8] was -0.277 (inactive); in experiment [9] it was 0.191. For the same compound, the composite z-score is -0.17 (inactive) in experiment [4] and 0.226 in [10].

`C=CCN1C(=O)[C@]2(O[C@H](CCO)[C@@H]([Si](C)(C)c3ccc(OC)cc3)[C@@H]2C)c2ccccc21`: the z-score in [1] is -2.84; in experiment [2] it was -5.08 (inactive); in experiment [3], -1.46 (inactive); in experiment [5], 0.225 (inactive); in experiment [6], 1.55 (inactive); in experiment [7], -0.377 (inactive). For the same compound, the z-score in experiment [8] is -1.46 (inactive); in [9], -2.74. Further, the composite z-score was 0.0196 (inactive) in experiment [4] and -0.144 in experiment [10].

For `C[N+](C)(C)CCCCCCNC(=O)[C@@H]1C[C@@H]2C(=O)N[C@@H](Cc3ccccc3)C(=O)N2[C@@H]1c1ccc(O)cc1`, the z-score in experiment [1] was 1.17; in experiment [2] it was -0.471 (inactive); in experiment [3] it was 0.224 (inactive); in experiment [5], 0.615 (inactive); in experiment [6] it was -0.0653 (inactive); in experiment [7] it was 0.457 (inactive). Besides, the z-score in experiment [8] is 0.492 (inactive); in experiment [9] it was 0.25. Also, the composite z-score was -0.77 (inactive) in experiment [4] and -0.0882 in experiment [10].

`COC(=O)[C@@]1(Cc2ccccc2)[C@H]2c3cc(C(=O)N4CCCC4)n(Cc4ccc(C(F)(F)F)nc4)c3C[C@H]2CN1C(=O)c1ccccc1`: the z-score in [1] is 0.0826; in experiment [2] it was 1.18 (inactive); in experiment [3], -0.335 (inactive); in [5], -0.374 (inactive); in experiment [6] it was 0.151 (inactive); in experiment [7], 0.018 (inactive). In addition, the z-score in experiment [8] is -0.815 (inactive); in [9], -0.578. For the same compound, the composite z-score is -0.559 (inactive) in [4] and 0.0558 in [10].

Regarding `CCCC[C@H]1OB(O)C[C@H]2C1=C(C)C[C@H]1C(=O)C=CC(=O)[C@H]12`, the z-score was -0.559 in [1]; -17.6 (active) in experiment [2]; -1 (inactive) in experiment [3]; 0.318 (inactive) in experiment [5]; 0.128 (inactive) in experiment [6]; -0.449 (inactive) in experiment [7]. For the same compound, the z-score was -0.316 (inactive) in experiment [8] and -0.312 in experiment [9]. The values for the composite z-score in [4] and in experiment [10] were -2.54 (inactive) and -0.188, respectively.

As to `O=C1c2ccccc2[C@](Cc2ccccc2I)(C(=O)O)[C@H](c2ccc(CO)cc2)N1Cc1ccccc1`, the z-score was -0.52 in experiment [1]; -1.72 (inactive) in experiment [2]; -0.427 (inactive) in [3]; -0.121 (inactive) in experiment [5]; -2.09 (inactive) in [6]; 0.656 (inactive) in experiment [7]. Besides, the z-score is 1.39 (inactive) in [8] and -0.831 in experiment [9]. The composite z-score in experiment [4] was -5.63 (inactive); in experiment [10] it was 0.147.

Consider `COCCCNC(=O)[C@@]1(Sc2ccc(C)cc2)CC(=O)N(C2CCCCC2)[C@@H]1c1ccc(CO)cc1I`, for which the z-score is 0.5 in [1]; -0.172 (inactive) in experiment [2]; -0.326 (inactive) in [3]; 0.627 (inactive) in [5]; -1.09 (inactive) in experiment [6]; 0.16 (inactive) in experiment [7]. In addition, the z-score is 0.228 (inactive) in [8] and -1.66 in experiment [9]. Also, the composite z-score in experiment [4] is 0.335 (inactive); in experiment [10], -0.328.

In the case of `CCCC[C@@H]1C[C@H]1[C@@H](NC(=O)c1ccc(C(F)(F)F)cc1)c1ccc(C(=O)OC)cc1`, the z-score in experiment [1] was 1.51; in experiment [2], 0.146 (inactive); in [3], 0.444 (inactive); in experiment [5], 1.02 (inactive); in [6], 1.02 (inactive); in experiment [7] it was 0.909 (inactive). Moreover, the z-score in experiment [8] was 0.787 (inactive); in experiment [9] it was 0.971. In addition, the values for the composite z-score in experiment [4] and in experiment [10] were -0.0667 (inactive) and 0.209, respectively.

Take `C=C(COC)C(=O)CC[C@@H](OC(C)=O)c1ccc(OCCO)cc1`: the z-score in experiment [1] was -0.487; in experiment [2], -0.997 (inactive); in experiment [3] it was -0.487 (inactive); in [5], 0.98 (inactive); in experiment [6], 0.423 (inactive); in experiment [7], -0.623 (inactive). Further, the results for the z-score in experiment [8] and in [9] were -0.432 (inactive) and -0.781, respectively. For the same compound, the composite z-score in experiment [4] was -5.2 (inactive); in experiment [10] it was -0.0848.

As to `N#Cc1ccc(C(O)C2C=CC3C(=O)NC(=O)C3N2Nc2ccccn2)cc1` (stereo not given), the z-score was -1.62 in experiment [1]; -0.055 (inactive) in experiment [2]; -0.601 (inactive) in experiment [3]; 0.791 (inactive) in experiment [5]; -1.57 (inactive) in experiment [6]; 0.0007 (inactive) in experiment [7]. The z-score is 1.25 (inactive) in experiment [8] and -0.353 in [9]. The composite z-score was -0.127 (inactive) in experiment [4] and -0.0536 in experiment [10].

As for `NC(=O)[C@@]1(CCS(=O)(=O)c2ccccc2)COC(c2ccc(OCCCO)cc2)=N1`, the z-score was -0.285 in [1]; 0.511 (inactive) in experiment [2]; -1.34 (inactive) in experiment [3]; -0.304 (inactive) in experiment [5]; 0.0637 (inactive) in [6]; -0.223 (inactive) in experiment [7]. The figures for the z-score in experiment [8] and in [9] were 0.491 (inactive) and -0.318, respectively. The composite z-score was -0.809 (inactive) in experiment [4] and 0.291 in [10].

(Values after PubChem BioAssay.)
